# High-throughput results (PubChem)
# This is a sample that favours compounds with a hit; in the whole collection about 21% have one here.
# CYP2C19 activ – increases human CYP2C19 enzyme activity. AID 1025. 96,000 tested, under 10 active. activation factor at 5 µM. recombinant CYP2C19, luciferin-H EGE luminescence; hits give high values; 0 = fully inhibited enzyme, 1 = untreated enzyme;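 active = activation factor of at least 2 at 5 µM in the primary screen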;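 note: 0 = wells with 2.5 mM tranylcypromine and 1 = vehicle-only wells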
# Target sequence (P33261 whole entry, looked up): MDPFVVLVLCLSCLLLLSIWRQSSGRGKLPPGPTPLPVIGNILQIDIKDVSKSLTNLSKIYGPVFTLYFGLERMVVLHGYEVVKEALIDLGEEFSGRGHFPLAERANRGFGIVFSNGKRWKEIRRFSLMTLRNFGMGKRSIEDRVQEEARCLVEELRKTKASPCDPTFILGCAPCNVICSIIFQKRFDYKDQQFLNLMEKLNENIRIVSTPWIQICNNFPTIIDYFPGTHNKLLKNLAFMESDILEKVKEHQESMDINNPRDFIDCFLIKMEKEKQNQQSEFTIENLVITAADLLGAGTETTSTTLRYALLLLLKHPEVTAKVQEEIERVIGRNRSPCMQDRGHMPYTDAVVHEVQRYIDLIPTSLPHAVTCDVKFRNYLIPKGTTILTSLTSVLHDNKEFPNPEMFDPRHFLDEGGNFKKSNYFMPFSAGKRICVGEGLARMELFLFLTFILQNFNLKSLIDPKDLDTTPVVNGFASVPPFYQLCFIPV
# CYP2C9 inhib – human CYP2C9 inhibition; AID 777; inhibition, % at 5 µM; CYP2C9 Supersomes, luciferin-H conversion, luminescence; P11712; hit rate 20% among 96,000;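 active = blocking of liver enzyme CYP2C9 beyond about 50% at 5 µM, limit read from the data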
# CYP2C9 activ – increases human cytochrome P450 2C9 activity. recombinant CYP2C9, luciferin-H conversion, luminescence; hits give high values; factor 1 = untreated enzyme, 0 = blocked. activation factor at 5 µM. hit rate 1.4% among 96,000. AID 1024;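 active = activation factor of 2 or more for CYP2C9 at a 5 µM dose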;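 note: 0 = sulfaphenazole-blocked wells and 1 = vehicle-only wells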
# MRP1 act – MRP-1 activation; H69AR cells + doxorubicin, viability rescue, CellTiter-Glo; viability increase, % at 10 µM; hit rate 0.61% among 140,000;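 active = viability gain under doxorubicin at or above a set limit, the compound median plus 3 SD, cut at about 4.7% in these data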;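 note: MRP-1 overexpressing cells given doxorubicin 25 µM after compound pretreatment; 18-22 h compound pretreatment then 72 h with doxorubicin before readout; 0% = doxorubicin-only wells and 100% = vehicle-treated cells without doxorubicin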
# CYP2C19 inh – human CYP2C19 inhibition | inhibition, % at 5 µM | CYP2C19 Supersomes, luciferin-H EGE luminescence, 30 min | hit rate 21% among 96,000;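 active = CYP2C19 inhibition above a set limit at 5 µM in the primary screen, cut at about 50% in these data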;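 note: plate controls were negative control wells for no effect and 2.5 mM tranylcypromine positive control for full effect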
# MRP reversal – reverses drug resistance mediated by MRP; AID 602; hit rate 0.04% among 85,000; differential viability (reversal), % at 10 µM; H69AR cells + 2 uM doxorubicin, CellTiter-Glo, 72 h;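 active = viability drop by adding the cancer drug above about 55%, with treated viability meeting a 40% cutoff, limit read from the data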;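 note: viability without doxorubicin minus viability with 2 µM doxorubicin for each compound; larger differential means the compound sensitizes cells more to doxorubicin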
# Active calls of the source: *; x = no result given.
SMILES,CYP2C19 activ,CYP2C9 inhib,CYP2C9 activ,MRP1 act,CYP2C19 inh,MRP reversal
CCC1(C)Cc2c(sc3nnn(CC(=O)Nc4ccccc4)c(=O)c23)CO1 (stereo unspecified),0.1,68*,0.3,5.0*,89*,x
COc1cc(C)c(C(C)C)cc1S(=O)(=O)NCCCn1ccnc1,0,99*,0,-1,100*,-13
Cc1ccc(-n2nnc3c(=O)n(CC(=O)NCc4ccco4)cnc32)cc1,0.8,-113,2.1*,-1,17,-15
C=CCn1c(SCC(=O)Nc2cc(C)nn2-c2ccccc2)nnc1C1CCCCC1,0.3,42,0.6,-3,66*,-5
CCOC(=O)N1CCC(n2c(SCC(=O)NCc3ccco3)nc3ccsc3c2=O)CC1,0.8,63*,0.4,-5,22,43
COc1cc2c(cc1OC)CN(C(=O)CSc1nc(C)cc(C)c1C#N)CC2,x,x,x,1,x,-4
COc1ccc(-n2c(=O)c3c4c(sc3n3c(C)nnc23)CC(C)CC4)cc1 (stereo unspecified),x,x,x,x,x,22
Cc1ccc(C(C)C)c(OCCN2C(=O)NC(C)(C)C2=O)c1,0.2,43,0.6,-2,77*,19
CCCCCCCC1CC(CSC(=N)N)OC1=O (stereo unspecified),0.6,-14,1.1,-2,40,-14
Cc1ccc(S(=O)(=O)N2CCN(C(=O)c3nn(C(C)C)c(=O)c4ccccc34)CC2)cc1C,0.6,59*,0.4,-1,38,-12
CC(/C=C1\SC(=S)N(NC(=O)c2ccc(O)cc2)C1=O)=C\c1ccccc1,x,x,x,7.9*,x,x
CC1CCCCN1S(=O)(=O)c1ccc2c(c1)CCN2C(=O)C1CCC1 (stereo unspecified),0.7,41,0.6,-2,26,-29
COc1cc(OC)cc(C(=O)Nc2ccccc2N2CCOCC2)c1,0.6,41,0.6,-3,40,-22
N#Cc1cnc(Nc2nc3ccccc3o2)nc1-c1ccccc1,0.8,62*,0.4,-2,21,6
O=C(Nc1ccn(-c2ccccc2)n1)c1ccc(S(=O)(=O)N2CCCCCC2)cc1,0.5,46,0.5,0,53*,1
COCCCNS(=O)(=O)c1ccc(OC)c(Cl)c1Cl,0.1,-268,3.7*,0,88*,-13
O=C1C(Cl)=C(NCC2CCCO2)C(=O)N1Cc1ccccc1 (stereo unspecified),0.4,-62,1.6,-5,60*,-8
Cc1cccc(NC(=O)C23CCC(C)(/C(=N/O)C2)C3(C)C)c1 (stereo unspecified),0.7,-3,1,-2,30,5
CCc1ccc(NC(=O)C2C3/C=C\CCCCC32)cc1 (stereo unspecified),x,x,x,0,x,x
Cc1ccc(S(=O)(=O)C2(C(=O)Nc3cccnc3)CC2)cc1,0.4,32,0.7,-2,56*,9
CCOC(=O)N1CCN(c2c(NCc3ccc(Cl)cc3)c(=O)c2=O)CC1,0.6,64*,0.4,-3,41,-23
COCCn1c(-c2ccccc2)nc2c(c(=O)c3ccccc3n2C)c1=O,x,x,x,-2,x,x
CCOC(=O)C1=C(C)NC(C)=C(C(=O)OCC)C1C(=O)OCC(=O)N1CCCCC1CC (stereo unspecified),0.4,67*,0.3,-2,62*,8
CCCn1c(=O)[nH]c2ccccc21,1.1,-33,1.3,0,-6,-5
COCc1cc(Sc2ccc(Cl)cc2Cl)nc(-c2ccccc2)n1,1.1,-19,1.2,1,-5,x
SMILES,CYP2C19 activ,CYP2C9 inhib,CYP2C9 activ,MRP1 act,CYP2C19 inh,MRP reversal
COc1ccc(-n2c(COc3ccccc3)nnc2SCc2ccc(C#N)cc2)cc1,0,93*,0.1,-2,96*,40
Cc1ccc(-n2nc(C)c3c2OC(N)=C(C#N)C3c2cccs2)cc1 (stereo unspecified),0.9,27,0.7,-2,7,-6
N#Cc1c(-c2ccc(C(F)(F)F)cc2)cc(-c2ccccc2)[nH]c1=S,x,x,x,-3,x,x
COc1cc(Cl)c(S(=O)(=O)NCCN2CCOCC2)cc1Cl,0.2,-99,2*,-1,82*,2
Cc1ccc(NC(=O)N2CCC(O)(c3ccc(Cl)cc3)CC2)cc1,0,71*,0.3,-2,96*,-6
Cn1c(Cn2cnc3ccccc32)nnc1SCC(=O)CC(=O)Nc1ccccc1,0.7,70*,0.3,1,25,12
COc1ccc(CNC(=O)c2ccccc2SC)cc1,0.1,20,0.8,-1,90*,8
Cc1ccc2c(c1)c1c(n2CC(O)CNC(C)(C)C)CCCC1 (stereo unspecified),0.7,-1,1,-2,28,x
Cc1cccc(NC(=O)CCN2C(=O)C3C4C=CC(C4)C3C2=O)n1 (stereo unspecified),0.7,-8,1.1,0,28,-3
O=C(O)C1Cc2ccccc2CN1C(=O)c1ccccc1 (stereo unspecified),1,-10,1.1,-2,0,13
Cc1c(NC(=O)c2cccnc2C(=O)O)cccc1C(=O)O,x,x,x,0,x,x
O=C(c1ccccc1)c1nn(-c2ccc(Cl)cc2)cc1C(=O)c1cc2ccccc2oc1=O,0.7,67*,0.3,-6,26,x
O=c1[nH]c2ccc(Cl)cc2c(-c2ccccc2)c1SC(=S)N1CCCCC1,1.1,52*,0.5,0,-8,-5
CN(c1ccccc1)c1ccc(/C=N/N2CCOCC2)cc1,x,x,x,2,x,x
Cc1c(NC(=O)C2CCCN(S(=O)(=O)c3cnc[nH]3)C2)c(=O)n(-c2ccccc2)n1C (stereo unspecified),1.1,-7,1.1,1,-10,-6
Cc1nc2c(C(=O)NCCc3ccccc3Cl)c[nH]n2c(=O)c1Cl,x,x,x,-1,x,-2
CC(C)(C)c1nc(CN2CCOCC2)ccc1O,0.4,-6,1.1,2,60*,-11
Cc1ccc(S(=O)(=O)N2CCC(C(=O)Nc3ccccc3N3CCCCC3)CC2)cc1,0.2,87*,0.1,-2,80*,x
Cc1sc2ncnc(N3CCCCC3)c2c1C,1,-21,1.2,-1,-4,14
COc1ccc(NC(=O)/C(=C\c2ccc3c(c2)OCO3)NC(C)=O)cc1,x,x,x,1,x,x
CN1C(=O)C(O)(C2COC(C)(C)CC2=O)c2ccccc21 (stereo unspecified),1.1,-20,1.2,-2,-14,0
CCOC(=O)c1ccc(NC(=O)c2ccc(C)c(S(=O)(=O)N3CCOCC3)c2)cc1,0.7,-15,1.1,-2,26,1
CCOc1ccc(CN2CCN(C(=O)c3cccc(F)c3)CC2)cc1,x,x,x,-3,x,19
Cc1cccc2cc(C(c3nnnn3CC3CCCO3)N3CCCC4(CCCCC4)C3)c(=O)[nH]c12 (stereo unspecified),0.9,19,0.8,-1,9,-8
